Reference: publication PMC5540273 (PLoS ONE, 2017)

Each molecule was assayed on PKN2. Conditions: concentration: 1 μM, replicates: in singlicate; n = 1.
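Also: KINOMEscan kinase panel screen.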

Row | SMILES | %Inh [%]
1 | Fc1cccc(COc2ccc(Nc3ncnc4cc[nH]c34)cc2Cl)c1 | 0
2 | O=C(CCO)NCCn1ccc2ncnc(Nc3ccc(Oc4cccc(C(F)(F)F)c4)c(Cl)c3)c21 | 1
3 | COc1cc2c(Nc3cccc(NC(=O)c4ccccc4)c3)ncnc2cc1OCCCN1CCOCC1 [GSK223810] | 0
4 | Cl.Cn1ccc(-c2cccc(Nc3ccnc4cc(-c5nccs5)ccc34)c2)n1 [GW525701] | 0
5 | Nc1n[nH]c2nnc(-c3ccccc3)cc12 [SB-517389] | 0
6 | Fc1cccc(COc2ccc(Nc3ncnc4nn5ccccc5c34)cc2Cl)c1 [GW689066] | 0
7 | CN1c2ccc(-c3ccc(C(=O)NCCO)cc3)cc2-c2[nH]ncc2S1(=O)=O | 30
8 | Clc1cccc(-c2nc(Nc3ccncc3)c3ccccc3n2)c1 [GW873004] | 20
9 | COc1ccc(Nc2nccc(N3CCC(NC(=O)c4cccc(NC(C)=O)c4)C3)n2)cc1 (stereo not drawn) [GSK1379732] | 0
10 | COc1ccc(Nc2nccc(N3CCC(NC(=O)Nc4ccc5c(c4)OCO5)C3)n2)cc1 (stereo not drawn) [GSK1379745] | 0
11 | COC(=O)c1c(-c2ccccc2)c2cc(Cl)ccc2c(=O)n1Cc1ccc(S(C)(=O)=O)cc1 | 0
12 | Cc1ccc(NC(=O)c2cccc(C#N)c2)cc1-c1ccc(C(=O)Nc2ccncc2)cc1 [GSK1398463] | 0
13 | O=C(c1ccc(-c2cc(-c3c[nH]nc3-c3ccccn3)ccn2)cc1)N1CCCC1 [GW792479] | 0
14 | O=c1cc(N2CCOCC2)nc2n(Cc3cccc(Cl)c3)ccn12 [GSK2296823] | 0
15 | Cn1cc(-c2ccc3c(c2)CCN3C(=O)Cc2cccc(C(F)(F)F)c2)c2c(N)ncnc21 [GSK2606414] | 0
16 | CSc1ccc(NC2=C(c3ccccc3Cl)C(=O)NC2=O)cc1 [SB-342411] | 0
17 | FC(F)(F)c1cc(Nc2nccc(-c3c(-c4ccc(Cl)cc4)nn4ncccc34)n2)ccc1Cl [GW829351] | 0
18 | Nc1nc(-c2ccc3c(N)n[nH]c3c2)cc(N2CCCCC2)n1 [GSK2228768] | 0

Row | SMILES | %Inh [%]
19 | Nc1nc(-c2cccnc2)c(-c2ccnc3ccccc23)s1 [GW684083] | 0
20 | O=C(Nc1ccccc1)Nc1ccc(Oc2ccc3nccn3n2)cc1 | 4
21 | O=C(Nc1ccccc1F)NC1CCN(c2ccnc(Nc3ccc(F)cc3)n2)C1 (stereo not drawn) [GSK1379722] | 0
22 | CNc1nccc(-c2c(-c3ccc(F)cc3)ncn2CCCN2CCOCC2)n1 [SB-222516] | 36
23 | CCn1c(-c2ccncc2)nc2cnccc21 [SB-735216] | 20
24 | Fc1cccc(COc2ccc(Nc3ncnc4sc(-c5ccc[nH]5)cc34)cc2Cl)c1 [GW707818] | 1
25 | N#Cc1ccc(Oc2ccc(Nc3ncnc4cc[nH]c34)cc2Cl)cc1 | 0
26 | Cc1cc(N2CCC(NS(=O)(=O)c3ccc(F)cc3)CC2)nc(Nc2cccc(C#N)c2)n1.O=C(O)C(F)(F)F [GSK1653537] | 0
27 | CC(C)(C)OC(=O)NC1CCCN(c2cc(-c3ccc4c(N)n[nH]c4c3)nc(N)n2)C1 (stereo not drawn) [GSK2286096] | 0
28 | Fc1ccc(-c2ncn(CCCNCc3ccccc3)c2-c2ccncc2)cc1 | 1
29 | Cc1ccc(C)c(NC(=O)NCCNc2ccnc(Nc3ccc(F)cc3)n2)c1 [GSK1379878] | 0
30 | CSc1nn2c(=O)cc(N3CCOCC3)nc2n1Cc1cccc(Cl)c1Cl [GSK2347225] | 0
31 | c1ccc(-c2ccc3c(-c4ccnc(Nc5ccc6c(c5)OCCO6)n4)cnn3n2)cc1 [GW818941] | 0
32 | CCc1nc(-c2cccc(N(C)S(=O)(=O)c3ccccc3)c2)c(-c2ccnc(Nc3ccc(N4CCN(C(C)=O)CC4)nc3)n2)s1 [GSK1645895] | 0
33 | Cl.Cl.c1ccc(-c2cc3ccncc3cc2OC2CCNCC2)cc1 [GSK1122999] | 19
34 | CS(=O)(=O)CCNCc1nc(-c2ccc3ncnc(Nc4ccc(OCc5cccc(F)c5)c(Cl)c4)c3c2)cs1.Cl [GW583340] | 0
35 | Cc1cccc(-c2nc(Nc3ccc4[nH]nnc4c3)c3ccccc3n2)n1 [GW867587] | 0
36 | Nc1nc(-c2ccccn2)c(-c2ccnc3ccccc23)s1 [GW548057] | 9
